Laboratory results as given in PubChem BioAssay (NCATS).
Results filed as inconclusive are left out. A number with no mark means an inactive call. The source made the active and inactive calls. Calls follow the shape of the dose curve; as a rule, active = well fitted curve in the direction sought with a large enough effect; inconclusive = small, poorly fitted or top-dose-only effect, or another doubt; inactive = no such curve, though single readings can be large; an effect the other way counts as inactive or inconclusive. Bridge positions count the residues as written; N and C are the ends. Square brackets hold non-standard residues; d marks the D form. Side chains are listed from the residue outwards. Peptide text beside a SMILES is read from it. * marks the point of attachment. Phg(4-OMe) = COc1ccc([C@H](N)C(=O)O)cc1; d(aIle) = CC[C@H](C)[C@@H](N)C(=O)O; d(aThr) = C[C@@H](O)[C@@H](N)C(=O)O; NMeF = CN[C@@H](Cc1ccccc1)C(=O)O; Isobutyryl = CC(C)C(=O)*

Test: qHTS for activators of Nrf2/ARE signaling pathway screened against the NCATS CANVASS Library (AID 1347391); also: nearly all actives have a fitted effect of over 60% in size; also: potency is read from the fitted curve at half-maximal effect; as to activation: 0% is about no effect
Conditions: ARE-bla HepG2, beta-lactamase reporter, 16 h; series mostly up to 46.1 µM; activation: at the top concentration
Outline: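 Beta-lactamase reporter signal, read as 460 and 530 nm emission under 405 nm excitation after 2 h CCF4 loading, reflected ARE activation in HepG2 cells treated 16 h with an 11-point series.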
For `CC(=O)Oc1cc2c(c(OC(C)=O)c1C1CCc3cc(Cl)c(Cl)n31)C(=O)n1c-2cc(Cl)c1Cl` (stereo not given), the “activation” value was -45.9%. In the case of `C/C=C(/C)c1c(Cl)c(O)c(C)c2c1Oc1c(Cl)c(O)c(Cl)c(C)c1C(=O)O2`, the “activation” value is reported as -53.1%. For `C[C@H]1C=C[C@H]2CCCC[C@@H]2[C@H]1C(=O)[C@H]1CC2=C(C(=O)O)CCN2C1=O`, the Potency was 16.6 µM (active). In the case of `COC12OC1(C13OC1(OC)C(=O)c1cc4cc(C)oc(=O)c4c(O)c1C3O)C(O)c1c(cc3cc(C)oc(=O)c3c1O)C2=O` (stereo not given), the “activation” value is reported as -25.6%. With `CO[C@H]1[C@@H](OC(=O)/C(C)=C\[C@@H]2O[C@@H]2[C@H]2O[C@H]2C)[C@H](O)[C@H](OCC23C[C@@H]4[C@H](C)CC[C@H]4C4(C=O)CC2C=C(C(C)C)C34C(=O)O)O[C@@H]1C` (stereo not given in full) the Potency was 16.6 µM (active).

Test: qHTS for activators of dead-cell proteases activity screened against the NCATS CANVASS Library (AID 1347392);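 also: luminescence from protease leaking out of membrane-damaged cells cleaving impermeant substrate; 0% is about no effect; rising signal means more cytotoxicity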
Conditions: HepG2 cytotoxicity, dead-cell protease luminescence, 5 h; series mostly up to 46.1 µM; activation (cytotoxicity): at the top concentration
Outline: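 Cytotoxicity in HepG2 cells was assessed by released protease cleaving AAF-aminoluciferin, with luminescence as signal. Exposure lasted 5 h at 37C across an 11-point series.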
With `CC(C)=CCC[C@]12c3cc4c(cc3CC[C@@]1(C)[C@H](C)CC[C@@H]2O)[nH]c1ccccc14` the “activation (cytotoxicity)” value was 1.27%. For `C/C=C/C1C=CC2CC(C)CC(C)C2C1C(=O)CC(=O)NC(CO)C/C=C/CCCCC` (stereo not given), the “activation (cytotoxicity)” value was 1.63%. For `C=C1CC[C@@H](Br)C(C)(C)[C@]12CC=C(C)C(=O)C2`, the “activation (cytotoxicity)” value was 4.87%. In the case of `C=CC(CCCCC)C1C(=O)NC(=O)C1C(=O)C1C(/C=C/C)C=CC2CC(C(=O)O)CC(C)C21` (stereo not given), the “activation (cytotoxicity)” value is reported as -3.8%. For `C=C[C@@]1(C)CC[C@@H]([C@H](C)C(=O)/C=C/C(C)(C)O)O1`, the “activation (cytotoxicity)” value was -1.7%. With `O=C1CC2OCC=C3CN4C5CC3C2[C@@H]2N1c1ccccc1[C@]52C[C@@H]4C1=C[C@H]2C3CC4N(CC[C@@]45c4ccccc4N(C1=O)[C@@H]25)C/C3=C/CO` (stereo not given in full) the “activation (cytotoxicity)” value was -1.41%. For `C=C1CC[C@@H](O[C@H]2C[C@@](O)([C@H](C)NC(=O)c3[nH]c(C)c(Cl)c3Cl)[C@H](O)[C@@H](C)O2)[C@@H]2C=C[C@H](C)C(/C(O)=C3/C(=O)[C@H](C(C)C)N([C@@H]4O[C@H](C)[C@H](OC(N)=O)[C@H](OC(C)=O)[C@@H]4OC)C3=O)[C@@H]12` (stereo not given in full), the “activation (cytotoxicity)” value was 3.38%. For `CC[C@H](C)[C@H]1NC(=O)[C@@H](NC(=O)C(C)C)[C@@H](C)OC(=O)[C@H](COC(=O)CNC(C)=O)NC(=O)[C@@H]([C@@H](C)O)NC(=O)[C@H](Cc2ccccc2)N(C)C(=O)[C@H](c2ccc(OC)cc2)NC1=O` (Isobutyryl-T[d(aIle)][Phg(4-OMe)][NMeF][d(aThr)]S([Gly-Ac]); ester 1-C), the “activation (cytotoxicity)” value was 1.02%. In the case of `C=C(C)CC[C@H](Cc1c(O)cc(O)c2c1O[C@H](c1ccc(O)cc1)CC2=O)C(=C)C`, the “activation (cytotoxicity)” value is reported as 4.4%. In the case of `COc1c(O)cc2c(c1O)C(=O)c1c(coc1C)C2=O`, the “activation (cytotoxicity)” value is reported as 0.755%. With `C[C@]12CC[C@]3(C1)[C@H](CC2=O)C[C@@H](OC(=O)c1ccccc1)[C@H]1[C@](C)(C(=O)O)CCC[C@@]13C` the “activation (cytotoxicity)” value was -2.85%. In the case of `Cc1occ2c1C(=O)c1c(cc(O)c(O)c1O)C2=O`, the “activation (cytotoxicity)” value is reported as 0.059%. For `COc1ccc2[nH]c3c(c2c1)CCN1C[C@H]2C[C@@H](OC(=O)c4cc(OC)c(OC)c(OC)c4)[C@H](OC)[C@@H](OC)[C@H]2C[C@H]31`, the “activation (cytotoxicity)” value was -2.13%. In the case of `C=C[C@](Cl)(CBr)CCC=C(C)C`, the “activation (cytotoxicity)” value is reported as -1.23%. For `CC(=O)O[C@H]1c2ccccc2-c2c3c(cc4c2[C@@H]1N(C(C)=O)CC4)OCO3`, the “activation (cytotoxicity)” value was -1.05%. With `C=CC(CCCCC)C1C(=O)NC(=O)C1C(=O)C1C2C(C)CC(C(=O)O)CC2CC1(O)C(=O)/C=C/C` (stereo not given) the “activation (cytotoxicity)” value was -2.84%. For `O[C@H]1c2ccccc2-c2c3c(cc4c2[C@@H]1NCC4)OCO3`, the “activation (cytotoxicity)” value was 1.41%. With `C[C@]12CCC[C@](C)(C(=O)O)[C@@H]1CC[C@@]1(C)c3cocc3CC[C@H]21` the “activation (cytotoxicity)” value was -0.951%. `COc1cc(C2OCC3C(c4ccc(O)c(OC)c4)OCC23)ccc1O` (stereo not given) showed an activation (cytotoxicity) of 4.3% [at 9.19 µM]. In the case of `COc1cc(O)c(C(=O)[C@@H]2[C@H](CC=C(C)C)C(C)=CC[C@H]2c2ccccc2)c(O)c1`, the “activation (cytotoxicity)” value is reported as -2.06%. For `C[n+]1cc2cc(C(N)=O)[nH]c3c(=N)c(Cl)c(N)c1c23`, the “activation (cytotoxicity)” value was 1.69%. In the case of `COc1cc2c(c(O)c1O)C(=O)c1c(coc1C)C2=O`, the “activation (cytotoxicity)” value is reported as -4.72%. For `CCC(=O)N[C@@H](C[C@H](C)C(Cl)(Cl)Cl)C(=O)N1C(=O)C=C(OC)[C@@H]1CC(C)C`, the “activation (cytotoxicity)” value was 0.896%. For `O=c1cc(-c2ccc(O)c(O)c2)oc2cc(O[C@@H]3O[C@H](CO)[C@@H](O)[C@H](O)[C@H]3O)cc(O)c12`, the “activation (cytotoxicity)” value was -9.64%. In the case of `C/C1=C/[C@@H](C)[C@H](O)[C@@H](O)/C=C/CC/C=C/C(=O)O[C@@H]1[C@H](C)C(=O)CCCC1CC(=O)NC(=O)C1`, the “activation (cytotoxicity)” value is reported as 0.261%.
